Only some compounds are listed: those with a hit (about 22% of all), similar ones and a draw of the others.
CYP2C9 inhib – blocks human cytochrome P450 2C9 | inhibition, % at 5 µM | P11712 | 96,000 tested, 20% active | CYP2C9 Supersomes, luciferin-H conversion, luminescence;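 active means blocking of liver enzyme CYP2C9 beyond about 50% at 5 µM, limit read from the data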
Target sequence (P11712 whole entry, looked up): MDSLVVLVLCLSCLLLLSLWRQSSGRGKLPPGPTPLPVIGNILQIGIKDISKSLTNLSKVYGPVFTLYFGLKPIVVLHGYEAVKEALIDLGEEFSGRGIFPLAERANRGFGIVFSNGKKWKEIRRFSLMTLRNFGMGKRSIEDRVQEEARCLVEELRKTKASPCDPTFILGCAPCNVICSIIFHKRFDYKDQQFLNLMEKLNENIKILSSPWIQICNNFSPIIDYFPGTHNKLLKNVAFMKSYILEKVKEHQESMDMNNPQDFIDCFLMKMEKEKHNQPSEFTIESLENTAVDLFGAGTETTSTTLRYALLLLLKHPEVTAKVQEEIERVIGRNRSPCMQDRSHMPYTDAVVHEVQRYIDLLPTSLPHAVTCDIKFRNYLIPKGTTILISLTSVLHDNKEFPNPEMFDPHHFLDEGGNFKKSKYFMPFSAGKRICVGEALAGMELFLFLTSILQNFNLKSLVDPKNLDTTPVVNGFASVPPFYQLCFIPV
CYP2C9 act – activators of human CYP2C9; recombinant CYP2C9, luciferin-H conversion, luminescence; active compounds read high; factor 1 = untreated enzyme, 0 = blocked; activation factor at 5 µM; 96,000 tested, 1.4% active;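 active means activation factor of 2 or more for CYP2C9 at a 5 µM dose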
E-sel TNF inh – TNF alpha driven E-selectin expression inhibition. HUVEC TNFa-induced E-selectin immunofluorescence, high content. inhibition, % at 2 µM. 120,000 tested, 0.71% active;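 active means inhibition above the batch mean plus 3 SD, and confirmed as a hit on visual image review, cut at about 43% in these data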
CYP2C19 activ – cytochrome P450 2C19 (human) activation; activation factor at 5 µM; 96,000 tested, under 10 active; AID 1025; recombinant CYP2C19, luciferin-H EGE luminescence; active compounds read high; 0 = fully inhibited enzyme, 1 = untreated enzyme;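 active means activation factor of at least 2 at 5 µM in the primary screen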
F-actin modifier – alters cytoskeleton assembly in HUVEC cells; 91,000 tested, 0.18% active; inhibition, % at 2 µM; HUVEC TNFa F-actin phalloidin imaging, high content;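 active means inhibition above the batch mean plus 3 SD and confirmed as a hit by visual image inspection, cut at about 30% in these data, passing the limit was not always enough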
CYP2C19 inh – human CYP2C19 inhibition | inhibition, % at 5 µM | AID 778 | CYP2C19 Supersomes, luciferin-H EGE luminescence, 30 min | 96,000 tested, 21% active;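 active means CYP2C19 inhibition above a set limit at 5 µM in the primary screen, cut at about 50% in these data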
Hits are given with their value; – = inactive; · = no result given.

SMILES	CYP2C9 inhib	CYP2C9 act	E-sel TNF inh	CYP2C19 activ	F-actin modifier	CYP2C19 inh
COC(=O)c1ccc(CSc2ccc3nnc(-c4cccnc4)n3n2)o1	–	–	·	–	·	–
Cc1ccc2nc(-c3ccc(NC(=O)CN(c4ccccc4C)S(C)(=O)=O)cc3)sc2c1	–	–	–	–	–	92
O=C(CSc1nnc(Cn2c(=O)sc3ccccc32)n1-c1ccccc1)NCC1CCCO1 (stereo not drawn)	–	–	–	–	·	–
COC(=O)C1=C2SC(C)C(=O)N2C(N)=C(C#N)C1c1cc(OC)c(OC)c(OC)c1 (stereo not drawn)	–	–	–	–	–	–
CC(=O)c1cccc(NC(=O)C2CCCN(S(=O)(=O)c3ccc(F)cc3)C2)c1 (stereo not drawn)	76	–	–	–	–	87
CC(CC(=O)N1CCc2ccccc21)c1ccccc1 (stereo not drawn)	–	–	·	–	–	93.6
COc1ccccc1N1CCN(C2CCN(S(=O)(=O)c3ccc4ccccc4c3)CC2)CC1	–	–	–	–	–	–
CCCn1nnnc1SCC(=O)Nc1cccc(NC(=O)c2ccco2)c1	60	–	–	–	–	75
N#C/C(=C/c1ccccc1)c1nn(CCO)c(N)c1C#N	77	–	–	–	–	94
Cc1ccc(CNC(=O)C2=CCN(S(=O)(=O)c3ccc(C)cc3)CC2)cc1	·	·	–	·	·	·
Cc1cc2ncn(/N=C/c3cc(Br)ccc3O)c2cc1C	61	–	–	–	–	–
Cc1cc(F)ccc1S(=O)(=O)Nc1ccccc1C(=O)Nc1ncn[nH]1	–	–	–	–	·	94
CC1CCCN(C(c2cccs2)c2nnnn2Cc2ccccc2)C1 (stereo not drawn)	–	–	–	–	–	85.8
COc1ccc(N(CC(=O)NN=C2CCCCCCC2)S(=O)(=O)c2ccccc2)cc1	–	–	·	–	–	–
COc1ccc(-n2c(=O)c3ccccc3n(CC(=O)NCc3ccco3)c2=O)cc1	·	·	–	·	·	·
COc1cnn(C(C)(C)C)c(=O)c1Cl	–	–	–	–	–	–
COc1ccccc1N=c1c2c([N+](=O)[O-])cc([N+](=O)[O-])cc2n(O)n1-c1ccccc1OC	·	·	–	·	·	·
COc1ccc(NC(=O)CN(C)S(=O)(=O)c2cccs2)cc1	–	–	·	–	–	–
S=c1sc2c(N3CCN(Cc4ccccc4)CC3)ncnc2n1-c1ccccc1	60	–	–	–	·	–
Cn1c(Cn2c(=O)sc3ccccc32)nnc1SCC(=O)NCC1CCCO1 (stereo not drawn)	·	·	–	·	·	·
CCOC(=O)c1c(-c2ccccc2)nc2c(C)cccn12	–	–	–	–	–	–
CCOC(=O)C1C(c2cccs2)NC(=O)N(C)C1(O)C(F)(F)F (stereo not drawn)	–	–	–	–	–	–
CCOC(=O)CNC(=O)c1cn(C)c(=O)c2cc(OC)c(OC)cc12	–	–	·	–	–	–
CC(C)COC(=O)n1ccc(C(=O)N2CCCCC2)n1	–	–	–	–	–	–
CCOc1cc(/C=N/NC(=O)c2cccc([N+](=O)[O-])c2)ccc1OS(=O)(=O)c1ccccc1	59	–	–	–	–	57
SMILES	CYP2C9 inhib	CYP2C9 act	E-sel TNF inh	CYP2C19 activ	F-actin modifier	CYP2C19 inh
O=C(CCn1c(=O)[nH]c2ccsc2c1=O)Nc1ccc(F)c(F)c1	55.1	–	·	–	–	–
COc1ccc(S(=O)(=O)Cc2ccc(C(=O)N3CCN(C4CCCCC4)CC3)o2)cc1	66	–	–	–	–	–
c1ccc(-c2noc(-c3ccco3)n2)nc1	–	–	–	–	·	77.4
Cc1cccc2cc(CN(Cc3ccccc3)C(=O)c3cccc(F)c3)c(Cl)nc12	62	–	–	–	–	–
O=S(=O)(c1cccc2ccccc12)n1nnc2ccccc21	–	–	–	–	–	–
Cc1cccc(NC(=O)CC2SC(=O)N(c3ccccc3)C2=O)c1 (stereo not drawn)	–	–	–	–	–	–
CCCc1cc(C(=O)Nc2ccccc2C(=O)OC)no1	–	2.2	·	–	–	–
O=S(=O)(O)c1nnc2sc3ccccc3n12	–	–	–	–	–	–
CCOC(=O)C1CCCN(c2c(NCCCN(CC)c3ccccc3)c(=O)c2=O)C1 (stereo not drawn)	–	–	–	–	–	–
CCCCNC(=O)COC(=O)c1ccc(Cl)c(S(=O)(=O)N2CCCC2)c1	–	–	–	–	–	74
[O-][N+]12CC[N+]([O-])(CC1)c1ccccc12	–	–	–	–	–	–
COc1ccc(NS(=O)(=O)c2cccc3cccnc23)cc1	·	·	–	·	–	·
CCn1c(=O)n(CC)c2cc(S(=O)(=O)Nc3c(C)cccc3C)ccc21	66.7	–	–	–	–	93.8
CS(=O)(=O)N(CC(=O)Nc1ccccc1Sc1ccccc1)c1ccc(F)cc1	61	–	–	–	–	–
CC(=O)NCCn1c(SCC(=O)NCCC2=CCCCC2)nc2ccccc2c1=O	–	–	–	–	–	–
Cc1ccc(NC(=O)Nc2ccc(F)cc2)nc1	–	–	–	–	·	57
Cc1ccc(C)c(-n2c(SCC(=O)N3CCCC3)nnc2-c2ccccn2)c1	–	–	–	–	–	–
O=C(CCCC(=O)NCc1ccc(F)cc1)NCc1ccc(F)cc1	·	·	–	·	·	·
Cc1ccc(S(=O)(=O)/N=C(/Nc2c(C)n(C)n(-c3ccccc3)c2=O)c2ccc(Cl)cc2)cc1	–	–	–	–	–	–
CCOC(=O)N(C)OC(=O)Nc1ccc(Cl)c(Cl)c1	–	–	·	–	–	–
C=CCNC(=O)c1onc(CSc2ccc(F)cc2)c1C(=O)O	–	–	–	–	–	–
COc1ccc(CC(=O)OCC(=O)Nc2ncc(Cl)cc2Cl)cc1	53	–	–	–	–	64
COc1ccc(-c2cc(C(=O)OC3CCOC3=O)c3ccccc3n2)cc1OC (stereo not drawn)	77	–	–	–	–	55
COc1ccc(NC(=O)N(Cc2ccc3c(c2)OCO3)C2CC(=O)N(c3ccc(OC)cc3)C2=O)cc1 (stereo not drawn)	–	–	–	–	32	–
c1ccc(Cn2ncc3c2ncn2c(-c4ccncc4)nnc32)cc1	–	–	·	–	·	85

Bioassay records: PubChem BioAssay, several laboratories
